Measured values as given in PubChem BioAssay AID1159580 (chemical genetic matrix, 2015).
About 2,000 (36%) of roughly 5,500 compounds were called active. Another 18% or so got no clear call; they are omitted. Cut-off read from the data, not from the text of the source: active = normalized growth mostly below about 0.91 (no sharp cut-off); inconclusive = no clear call, values can overlap the other calls; inactive = mostly above about 0.92. Some of the results follow.

Experiment: chemical genetic growth profiling, strain panel (AID 1159580);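 note: tested at 20 µM; growth read once vehicle control cultures reached saturation at 30 °C; 1 = growth at the plate median or of vehicle wells; lower values mean less growth of the strain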
Conditions: growth OD

Measured: normalized growth

COc1cc([C@@H]2c3cc4c(c(O)c3C[C@H]3COC(=O)[C@@H]32)OCO4)cc(OC)c1OC
inactive: S. cerevisiae deletion strains, locus YJR043C, strain POL32, stronger effect = lower value 0.989 | S. cerevisiae deletion strains, locus YJR075W, strain HOC1, stronger effect = lower value 0.996 | S. cerevisiae deletion strains, locus YKL009W, strain mrt4, stronger effect = lower value 0.983 | S. cerevisiae deletion strains, locus YKL068W, stronger effect = lower value 0.979 | S. cerevisiae deletion strains, locus YKL085W, strain MDH1 (second series), stronger effect = lower value 0.973 | S. cerevisiae deletion strains, locus YKL085W, strain MDH1, stronger effect = lower value 0.973 | S. cerevisiae deletion strains, locus YKL160W, strain elf1, stronger effect = lower value 1 | S. cerevisiae deletion strains, locus YKL190W, strain CNB1, stronger effect = lower value 0.986 | S. cerevisiae deletion strains, locus YKR001C, strain vps1, stronger effect = lower value 1 | S. cerevisiae deletion strains, locus YKR026C, strain gcn3, stronger effect = lower value 0.985 | S. cerevisiae deletion strains, locus YKR091W, strain srl3, stronger effect = lower value 0.995 | S. cerevisiae deletion strains, locus YLL001W, strain dnm1, stronger effect = lower value 0.991 | S. cerevisiae deletion strains, locus YLL026W, stronger effect = lower value 0.993 | S. cerevisiae deletion strains, locus YLL041C, strain sdh2, stronger effect = lower value 0.99 | S. cerevisiae deletion strains, locus YLR027C, strain aat2, stronger effect = lower value 0.974 | S. cerevisiae deletion strains, locus YLR039C, strain RIC1, stronger effect = lower value 0.921 | S. cerevisiae deletion strains, locus YLR058C, strain SHM2, stronger effect = lower value 0.982 | S. cerevisiae deletion strains, locus YLR102C, strain apc9, stronger effect = lower value 0.976 | S. cerevisiae deletion strains, locus YLR221C, strain rsa3, stronger effect = lower value 0.959 | S. cerevisiae deletion strains, locus YLR258W, strain gsy2, stronger effect = lower value 1.01 | S. cerevisiae deletion strains, locus YLR262C, strain YPT6 (second series), stronger effect = lower value 0.989 | S. cerevisiae deletion strains, locus YLR262C, strain YPT6, stronger effect = lower value 0.907 | S. cerevisiae deletion strains, locus YLR268W, strain sec22, stronger effect = lower value 1.01 | S. cerevisiae deletion strains, locus YLR320W, strain mms22, stronger effect = lower value 0.963 | S. cerevisiae deletion strains, locus YLR330W, strain CHS5, stronger effect = lower value 0.981 | S. cerevisiae deletion strains, locus YLR342W, strain FKS1 (second series), stronger effect = lower value 0.971 | S. cerevisiae deletion strains, locus YLR342W, strain FKS1, stronger effect = lower value 0.983 | S. cerevisiae deletion strains, locus YLR357W, strain rsc2, stronger effect = lower value 0.999 | S. cerevisiae deletion strains, locus YLR370C, strain arc18, stronger effect = lower value 1 | S. cerevisiae deletion strains, locus YLR371W, strain rom2, stronger effect = lower value 0.946 | S. cerevisiae deletion strains, locus YLR384C, strain iki3, stronger effect = lower value 0.98 | S. cerevisiae deletion strains, locus YLR418C, strain cdc73, stronger effect = lower value 1.01 | S. cerevisiae deletion strains, locus YML016C, strain PPZ1, stronger effect = lower value 0.992 | S. cerevisiae deletion strains, locus YML032C, strain rad52, stronger effect = lower value 0.991 | S. cerevisiae deletion strains, locus YML120C, strain ndi1, stronger effect = lower value 0.998 | S. cerevisiae deletion strains, locus YML124C, strain tub3, stronger effect = lower value 0.988 | S. cerevisiae deletion strains, locus YMR058W, strain fet3, stronger effect = lower value 0.999 | S. cerevisiae deletion strains, locus YMR078C, strain ctf18, stronger effect = lower value 0.995 | S. cerevisiae deletion strains, locus YMR125W, strain sto1, stronger effect = lower value 0.986 | S. cerevisiae deletion strains, locus YMR129W, stronger effect = lower value 0.984 | S. cerevisiae deletion strains, locus YMR205C, strain PFK2, stronger effect = lower value 0.982 | S. cerevisiae deletion strains, locus YMR223W, strain ubp8, stronger effect = lower value 0.987 | S. cerevisiae deletion strains, locus YMR231W, strain pep5, stronger effect = lower value 0.991 | S. cerevisiae deletion strains, locus YMR263W, strain SAP30, stronger effect = lower value 1 | S. cerevisiae deletion strains, locus YMR307W, strain GAS1, stronger effect = lower value 1.02 | S. cerevisiae deletion strains, locus YNL067W, strain RPL9B, stronger effect = lower value 1.02 | S. cerevisiae deletion strains, locus YNL071W, strain lat1, stronger effect = lower value 1.01 | S. cerevisiae deletion strains, locus YNL128W, strain TEP1, stronger effect = lower value 0.989 | S. cerevisiae deletion strains, locus YNL153C, strain GIM3, stronger effect = lower value 1.03 | S. cerevisiae deletion strains, locus YNL209W, strain ssb2, stronger effect = lower value 1 | S. cerevisiae deletion strains, locus YNL233W, strain BNI4, stronger effect = lower value 1.04 | S. cerevisiae deletion strains, locus YNL248C, strain rpa49, stronger effect = lower value 0.984 | S. cerevisiae deletion strains, locus YNL250W, strain rad50, stronger effect = lower value 0.955 | S. cerevisiae deletion strains, locus YNL271C, strain bni1, stronger effect = lower value 0.973 | S. cerevisiae deletion strains, locus YNL298W, strain CLA4, stronger effect = lower value 0.976 | S. cerevisiae deletion strains, locus YNL307C, strain MCK1, stronger effect = lower value 0.992 | S. cerevisiae deletion strains, locus YNL322C, strain KRE1 (second series), stronger effect = lower value 1 | S. cerevisiae deletion strains, locus YNL322C, strain KRE1, stronger effect = lower value 0.979 | S. cerevisiae deletion strains, locus YNR049C, strain mso1, stronger effect = lower value 0.986 | S. cerevisiae deletion strains, locus YNR052C, strain pop2, stronger effect = lower value 0.975 | S. cerevisiae deletion strains, locus YOL006C, strain TOP1, stronger effect = lower value 1.08 | S. cerevisiae deletion strains, locus YOL012C, strain htz1 0.866 | S. cerevisiae deletion strains, locus YOL147C, strain pex11, stronger effect = lower value 0.985 | S. cerevisiae deletion strains, locus YOR001W, strain rrp6, stronger effect = lower value 0.957 | S. cerevisiae deletion strains, locus YOR061W, strain CKA2, stronger effect = lower value 0.986 | S. cerevisiae deletion strains, locus YOR069W, strain VPS5, stronger effect = lower value 0.992 | S. cerevisiae deletion strains, locus YOR070C, strain gyp1, stronger effect = lower value 0.987 | S. cerevisiae deletion strains, locus YOR080W, strain dia2, stronger effect = lower value 0.98 | S. cerevisiae deletion strains, locus YOR083W, strain WHI5, stronger effect = lower value 1.01 | S. cerevisiae deletion strains, locus YOR106W, strain vam3, stronger effect = lower value 1 | S. cerevisiae deletion strains, locus YOR136W, strain idh2, stronger effect = lower value 0.984 | S. cerevisiae deletion strains, locus YOR144C, strain elg1, stronger effect = lower value 0.984 | S. cerevisiae deletion strains, locus YOR184W, strain ser1, stronger effect = lower value 0.973 | S. cerevisiae deletion strains, locus YOR265W, strain rbl2, stronger effect = lower value 0.992 | S. cerevisiae deletion strains, locus YOR270C, strain vph1, stronger effect = lower value 0.98 | S. cerevisiae deletion strains, locus YOR290C, strain snf2, stronger effect = lower value 0.987 | S. cerevisiae deletion strains, locus YOR316C, strain cot1, stronger effect = lower value 0.983 | S. cerevisiae deletion strains, locus YPL051W, strain arl3, stronger effect = lower value 0.965 | S. cerevisiae deletion strains, locus YPL055C, strain LGE1, stronger effect = lower value 1.03 | S. cerevisiae deletion strains, locus YPL078C, strain atp4, stronger effect = lower value 1.01 | S. cerevisiae deletion strains, locus YPL106C, strain sse1, stronger effect = lower value 0.987 | S. cerevisiae deletion strains, locus YPL240C, strain hsp82, stronger effect = lower value 0.992 | S. cerevisiae deletion strains, locus YPL241C, strain CIN2, stronger effect = lower value 0.987 | S. cerevisiae deletion strains, locus YPR119W, strain clb2, stronger effect = lower value 0.979 | S. cerevisiae deletion strains, locus YPR141C, strain kar3, stronger effect = lower value 0.979 | S. cerevisiae deletion strains, locus YPR163C, strain tif3, stronger effect = lower value 0.97 | S. cerevisiae deletion strains, locus YPR167C, strain met16, stronger effect = lower value 0.971 | S. cerevisiae deletion strains, strain wtn01, stronger effect = lower value 1 | S. cerevisiae strains, strain wild type, stronger effect = lower value 0.99
